From PubChem BioAssay AID1159580 (chemical genetic matrix, 2015)
Several values for one entry are separate records, joined by “and”; a condition that tells them apart may be missing. Equal values may be shown once. Screen size: about 5,500 compounds; about 2,000 (36%) were called active. Roughly 18% stayed inconclusive and do not appear here. No stated cut-off is given here; in the data, active means normalized growth mostly below about 0.91 (no sharp cut-off); inconclusive means no clear call, values can overlap the other calls; inactive means mostly above about 0.92. This is one part of the list.

Test: chemical genetic growth profiling, strain panel (AID 1159580);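 further: tested at 20 µM; growth read once vehicle control cultures reached saturation at 30 °C; 1 = growth at the plate median or of vehicle wells; lower values mean less growth of the strain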
Conditions: S. cerevisiae deletion strains, growth OD

Measured: normalized growth

OC[C@H]1O[C@@H](O[C@H]2[C@H](O)[C@@H](O)[C@@H](O)O[C@@H]2CO)[C@H](O)[C@@H](O)[C@@H]1O
inactive: locus YAL013W, strain DEP1, active compounds read low 1.02 | locus YAL021C, strain ccr4, active compounds read low 1.01 | locus YAL026C, strain drs2, active compounds read low 1.01 | locus YAL030W, strain snc1, active compounds read low 1 | locus YBL061C, strain skt5, active compounds read low 1 | locus YBR009C, strain hhf1, active compounds read low 1.06 | locus YBR021W, strain FUR4, active compounds read low 1.04 | locus YBR023C, strain chs3, active compounds read low 1.01 | locus YBR171W, strain sec66, active compounds read low 0.996 | locus YBR229C, strain ROT2, active compounds read low 1 | locus YBR231C, strain swc5, active compounds read low 1 | locus YBR279W, strain paf1, active compounds read low 0.993 | locus YCL011C, strain gbp2, active compounds read low 1.02 | locus YCL016C, strain dcc1, active compounds read low 1.01 | locus YCL029C, strain bik1, active compounds read low 1.01 | locus YCL061C, strain MRC1, active compounds read low 1 | locus YCL069W, strain vba3, active compounds read low 1.01 | locus YCR088W, strain abp1, active compounds read low 0.997 | locus YDL005C, strain med2, active compounds read low 0.986 | locus YDL035C, strain GPR1, active compounds read low 1.04 | locus YDL040C, strain nat1, active compounds read low 0.994 | locus YDL074C, strain BRE1, active compounds read low 1.09 | locus YDL101C, strain DUN1, active compounds read low 1.01 | locus YDL134C, strain PPH21, active compounds read low 1.01 | locus YDL185W, strain tfp1, active compounds read low 1.02 | locus YDL192W, strain arf1, active compounds read low 1.03 | locus YDR001C, strain nth1, active compounds read low 0.999 | locus YDR069C, strain doa4, active compounds read low 0.981 | locus YDR101C, strain arx1, active compounds read low 1.02 | locus YDR137W, strain rgp1, active compounds read low 1.01 | locus YDR159W, strain sac3, active compounds read low 0.972 | locus YDR162C, strain NBP2, active compounds read low 1.02 | locus YDR195W, strain ref2 0.958 | locus YDR297W, strain sur2, active compounds read low 1 | locus YDR318W, strain mcm21, active compounds read low 0.994 | locus YDR334W, strain swr1, active compounds read low 0.996 | locus YDR335W, strain msn5, active compounds read low 1.01 | locus YDR388W, active compounds read low 1.02 | locus YDR392W, strain spt3, active compounds read low 0.957 | locus YDR502C, strain sam2, active compounds read low 0.992 | locus YEL003W, strain gim4, active compounds read low 1.02 | locus YEL037C, strain rad23, active compounds read low 1.01 | locus YEL061C, strain CIN8 (second series), active compounds read low 0.999 | locus YEL061C, strain CIN8, active compounds read low 1.01 | locus YER015W, strain faa2, active compounds read low 0.995 | locus YER016W, strain bim1, active compounds read low 1 | locus YER110C, active compounds read low 1.02 | locus YER111C, strain swi4, active compounds read low 1 | locus YER155C, strain BEM2 (second series), active compounds read low 0.987 | locus YER155C, strain BEM2, active compounds read low 1.02 | locus YER167W, strain BCK2, active compounds read low 1.01 | locus YFR010W, strain ubp6, active compounds read low 0.99 | locus YGL078C, strain dbp3, active compounds read low 1.03 | locus YGL086W, strain mad1, active compounds read low 1.04 | locus YGL167C, strain pmr1, active compounds read low 0.999 | locus YGL173C, strain kem1, active compounds read low 1 | locus YGL227W, strain vid30, active compounds read low 1 | locus YGL240W, strain doc1, active compounds read low 1.03 | locus YGL248W, strain PDE1, active compounds read low 1.01 | locus YGL253W, strain hxk2, active compounds read low 1.03 | locus YGR078C, strain PAC10, active compounds read low 1.03 | locus YGR135W, strain pre9, active compounds read low 1.02 | locus YGR252W, strain gcn5, active compounds read low 1 | locus YHR013C, strain ard1, active compounds read low 0.997 | locus YHR027C, strain rpn1, active compounds read low 1.02 | locus YHR030C, strain SLT2, active compounds read low 1.01 and 0.972 | locus YHR079C, strain IRE1 (second series), active compounds read low 1.01 | locus YHR079C, strain IRE1, active compounds read low 0.96 | locus YHR094C, strain hxt1, active compounds read low 1.05 | locus YHR129C, strain ARP1, active compounds read low 1.02 | locus YHR142W, strain chs7, active compounds read low 1.02 | locus YHR200W, strain rpn10, active compounds read low 1.02 | locus YIL066C, strain RNR3, active compounds read low 1.02 | locus YIL073C, strain SPO22, active compounds read low 1.12 | locus YIL125W, strain kgd1, active compounds read low 1.01 | locus YIR030C, strain dcg1, active compounds read low 1.01 | locus YJL092W, strain hpr5, active compounds read low 1.02 | locus YJL095W, strain BCK1 (second series), active compounds read low 0.995 | locus YJL095W, strain BCK1, active compounds read low 1.02 and 1.06 | locus YJL115W, strain asf1, active compounds read low 0.99 | locus YJL129C, strain trk1, active compounds read low 0.987 | locus YJL134W, strain LCB3, active compounds read low 1 | locus YJL154C, strain vps35, active compounds read low 0.991 | locus YJL164C, strain tpk1, active compounds read low 1.02 | locus YJL166W, strain qcr8, active compounds read low 1.03 | locus YJL168C, strain set2, active compounds read low 1.03 | locus YJL187C, strain SWE1 (second series), active compounds read low 1.02 | locus YJL187C, strain SWE1, active compounds read low 1 | locus YJR043C, strain POL32, active compounds read low 1.02 | locus YJR066W, strain TOR1, active compounds read low 0.921
